According to the supplement of paper PMC11219838:
A number with no mark means an inactive call.

What follows are compounds tested on Caenorhabditis elegans L1 (N2) (assay: survival and reproduction score of C. elegans L1 (0: 0-10 living worms, 1: 11-20, 2: 21-50, 3: >50, 4: overgrown) (score 0-4); higher = more worms, less nematicidal, active = 1 or less; extreme values may be limits of the assay). Conditions: 60 µM; 6 days; temperature: 20 °C.
Procedure, shortened: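 In liquid NGM with E. coli HB101, approximately 20 synchronized C. elegans N2 L1s per 96-well well were exposed to compound at 60 µM final (0.6% v/v DMSO) for 6 days at 20 °C with shaking at 200 rpm in sealed plates. Survival and reproduction were judged under a dissection microscope as an ordinal rating of living worms per well. Ratings went from 0 (0–10 worms) to 4 (overgrown, starved) and were averaged over two biological replicates.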

| SMILES | survival and reproduction score |
| --- | --- |
| Cc1cccc(-c2noc(COc3ccc(C)cc3C)n2)c1 | 4 |
| CC(C)Oc1ccc(-c2nc(-c3cccnc3)no2)cc1 | 0 (active) |
| Cc1[nH]c2ccc(-c3nnc(SCC(=O)NCc4ccc(F)cc4)o3)cc2c1C | 4 |
| Brc1cccc(-c2nnc(SCc3ccccc3)o2)c1 | 4 |
| O=C(CSc1nnc(-c2ccco2)o1)Nc1cc(Cl)ccc1Cl | 4 |
| Cc1ccc(OC(C)c2nc(-c3ccc4c(c3)OCO4)no2)cc1C (stereo not drawn) | 4 |
| Cc1ccccc1-c1noc(-c2cccc(Br)c2)n1 | 4 |
| COc1ccc(-c2noc(COc3ccc(F)cc3)n2)cc1 | 4 |
| O=C(CSc1nnc(-c2ccco2)o1)NC1CCCCC1 | 4 |
| O=C(CSc1nnc(-c2ccccc2)o1)N1CCc2ccccc21 | 4 |
| CCOc1ccccc1-c1nc(-c2ccc(NC(=O)CCc3ccc(OC)cc3)cc2)no1 | 4 |
| Cc1ccc(-c2noc(COc3ccc(Cl)c(C)c3)n2)cc1 | 4 |
| Cc1ccc(-c2nc(-c3ccc(C(F)(F)F)cc3)no2)cc1 | 0 (active) |
| Cc1cccc(-c2noc(COc3ccc(Br)cc3)n2)c1 | 4 |
| Cc1cc(OCc2nc(-c3ccncc3)no2)ccc1Br | 4 |
| CCOc1cc(-c2nc(-c3ccccc3OC)no2)cc(OCC)c1OCC | 4 |
| O=C(CSc1nnc(-c2cccc(Br)c2)o1)N1CCCCC1 | 4 |
| CC(C)Oc1ccc(-c2nc(-c3ccccc3)no2)cc1 | 0 (active) |
| Cc1cccc(-c2nc(-c3ccc(Br)cc3)no2)c1 | 0 (active) |

| SMILES | survival and reproduction score |
| --- | --- |
| Fc1cccc(-c2nc(-c3ccccc3)no2)c1 | 0 (active) |
| CCn1c(SCc2ccc(OC)cc2)nnc1-c1ccco1 | 4 |
| CCCOc1ccc(-c2ccc(-c3nc(-c4cccnc4)no3)cc2)cc1 | 4 |
| COc1ccc(-c2noc(COc3ccc(Cl)c(C)c3)n2)cc1 | 4 |
| COc1ccc(Br)cc1-c1noc(-c2ccncc2)n1 | 4 |
| O=C(CSc1nnc(-c2ccccc2Cl)o1)Nc1ccc(Br)cn1 | 4 |
| CCCc1nnc(SCc2nnc(-c3ccccc3)o2)o1 | 4 |
| CCOc1nc(-c2ccccc2)ccc1-c1noc(-c2ccccc2F)n1 | 4 |
| COC(=O)CSc1nnc(-c2ccc(C(C)(C)C)cc2)o1 | 3.5 |
| COc1ccccc1-c1nnc(SCC(=O)OCc2ccccc2)o1 | 4 |
| CCn1c(C)cc(C(=O)CSc2nnc(-c3ccccc3)o2)c1C | 4 |
| Cc1ccc(NC(=O)CSc2nnc(-c3ccc(C(C)(C)C)cc3)o2)c(C)c1 | 2 |
| CCc1ccc(OCc2nc(-c3cccnc3)no2)cc1 | 4 |
| CCOC(=O)c1c(NC(=O)CSc2nnc(-c3ccc(Cl)cc3)o2)sc(C)c1C | 4 |
| Cc1ccc(-c2noc(-c3ccccc3C(=O)N3CCC(C)CC3)n2)cc1 | 4 |
| COc1ccccc1-c1nnc(SCC(=O)Nc2ccc(F)cc2)o1 | 4 |
| COc1ccc(CSc2nnc(-c3ccc(Cl)cc3Cl)o2)cc1 | 0 (active) |
| CCOc1nc(-c2ccccc2)ccc1-c1noc(-c2cccc(C)c2)n1 | 4 |
| CCc1cccc(CC)c1NC(=O)CSc1nnc(-c2ccccc2OC)o1 | 4 |
